Measured values published in PubChem BioAssay AID1347165 (National Center for Advancing Translational Sciences (NCATS), 2019).
Out of some 220,000 compounds screened, about 5,700 (2.6%) were called active. Another 18% or so got no clear call; they are omitted. Calls come from the whole dose curve; as a rule, active = well fitted inhibition curve with a large enough effect; inconclusive = small, poorly fitted or top-dose-only effect; inactive = no such curve, though single readings can be large or run the other way. This excerpt belongs to a sample that is enriched for actives.

Target: Lysine-specific demethylase 5B (Homo sapiens) (UniProt Q9UGL1)
Assay: Primary screen for KDM5B Histone Demethylases FDH-coupled qHTS; note: nearly all actives have a fitted effect of over 70% in size; for activity change, negative = inhibition: 0% is about no effect
Conditions: FDH-coupled NADH fluorescence (FDH is formaldehyde dehydrogenase); series mostly up to 57.7 µM; activity change, negative = inhibition: at the top concentration
How it was run: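 Inhibition is measured as reduced NADH fluorescence generation from FDH coupling to formaldehyde release. Truncated KDM5BΔAP at 200 nM final acts on H3K4me3 peptide (12.5 µM in substrate mix) in pH 7.5 HEPES buffer with Tween-20, 30 min, room temperature.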
Potency is the fitted concentration of half-maximal effect.

Chain of Lysine-specific demethylase 5B (Homo sapiens) (Q9UGL1 whole entry, looked up): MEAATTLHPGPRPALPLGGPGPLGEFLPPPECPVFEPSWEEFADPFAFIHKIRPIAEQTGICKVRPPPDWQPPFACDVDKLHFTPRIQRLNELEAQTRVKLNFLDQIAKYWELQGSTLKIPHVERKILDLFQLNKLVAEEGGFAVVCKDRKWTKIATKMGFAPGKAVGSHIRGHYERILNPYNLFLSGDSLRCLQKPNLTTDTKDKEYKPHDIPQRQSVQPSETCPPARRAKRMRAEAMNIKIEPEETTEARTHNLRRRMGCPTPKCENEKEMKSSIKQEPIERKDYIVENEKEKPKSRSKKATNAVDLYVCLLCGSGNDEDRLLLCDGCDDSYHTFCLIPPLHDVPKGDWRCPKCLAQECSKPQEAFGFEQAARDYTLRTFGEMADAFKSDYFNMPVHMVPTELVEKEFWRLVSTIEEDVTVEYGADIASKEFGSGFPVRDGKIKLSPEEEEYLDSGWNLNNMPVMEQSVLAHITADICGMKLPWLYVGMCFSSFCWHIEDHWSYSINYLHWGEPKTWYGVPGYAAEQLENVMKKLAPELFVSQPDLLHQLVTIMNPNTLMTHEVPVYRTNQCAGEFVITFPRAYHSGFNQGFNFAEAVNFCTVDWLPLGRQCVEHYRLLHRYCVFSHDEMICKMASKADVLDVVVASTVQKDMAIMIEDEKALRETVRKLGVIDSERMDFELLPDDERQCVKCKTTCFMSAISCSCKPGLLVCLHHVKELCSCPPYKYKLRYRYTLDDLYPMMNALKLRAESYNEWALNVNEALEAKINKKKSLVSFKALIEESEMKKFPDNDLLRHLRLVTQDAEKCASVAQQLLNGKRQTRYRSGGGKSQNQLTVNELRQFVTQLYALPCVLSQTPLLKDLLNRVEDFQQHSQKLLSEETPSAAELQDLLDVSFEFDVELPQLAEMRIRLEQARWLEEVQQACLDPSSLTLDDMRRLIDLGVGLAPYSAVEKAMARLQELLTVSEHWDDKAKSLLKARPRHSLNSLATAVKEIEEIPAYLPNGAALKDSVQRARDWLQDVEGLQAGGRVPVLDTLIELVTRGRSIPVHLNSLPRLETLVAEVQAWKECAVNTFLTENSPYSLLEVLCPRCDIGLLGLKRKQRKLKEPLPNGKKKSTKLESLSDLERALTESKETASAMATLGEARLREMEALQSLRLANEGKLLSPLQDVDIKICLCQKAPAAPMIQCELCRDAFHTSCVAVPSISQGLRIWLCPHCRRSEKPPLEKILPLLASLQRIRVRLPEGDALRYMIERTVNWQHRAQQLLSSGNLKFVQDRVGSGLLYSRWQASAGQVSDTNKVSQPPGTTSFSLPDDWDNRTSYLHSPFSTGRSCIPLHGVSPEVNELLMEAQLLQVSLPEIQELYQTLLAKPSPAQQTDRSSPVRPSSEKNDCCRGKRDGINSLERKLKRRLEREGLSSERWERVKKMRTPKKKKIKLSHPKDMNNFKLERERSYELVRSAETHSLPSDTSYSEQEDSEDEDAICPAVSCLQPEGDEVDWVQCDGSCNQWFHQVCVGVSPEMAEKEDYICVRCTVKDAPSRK

Activity change, negative = inhibition, inactive:
CCC(C)NC(=O)c1ccc(NC(=O)CC2SC(N3CCCCC3)=NC2=O)cc1 (stereo not given) 18.7%
COC(=O)c1cccc(N(CC(=O)NCC2CCCO2)C(=O)CCC(=O)Nc2cc(C)on2)c1 (stereo not given) 10.2%
COc1cccc(/C=C2\C=C(c3ccc(C)cc3)OC2=O)c1OC(C)=O -8.74%
Cc1nn(C)cc1CNC(=O)c1cc2nc(-c3ccc(Cl)s3)cc(C(F)(F)F)n2n1 33.1%
Cc1cc(C)c(NC(=O)CN(C)Cc2coc(-c3ccccc3)n2)c(C)c1 1.75%
COc1cccc(CC(=O)NCCc2noc(-c3cccnc3)n2)c1 12.9%
CC(CC#N)NC(=O)c1cc2ccccc2cc1NC(=O)OC(C)(C)C (stereo not given) 40.3%
Clc1ccc2[nH]c3c(c2c1)CCCC3 -23.8%
O=C(O)c1ccc2oc(-c3cccc(Cl)c3)nc2c1 -15.7%
Cc1ccccc1NC(=S)NNC=O 26.2%
CC(Oc1ccc(Cl)cc1)c1nc(-c2ccc(Cl)cc2)no1 (stereo not given) -5%
COc1ccc(C(=O)Nc2cccc(-c3nnc4n3CCCC4)c2)cc1 -18.8%
Cc1[nH]c2ccc(C(=O)N3CCN(C)CC3)cc2c1C 16.8%
O=C1CO[C@H](c2ccc(NS(=O)(=O)c3cccc(F)c3)cc2)[C@@H](CO)N1Cc1ccncc1 15.3%
CCn1cc(-c2ccccc2)cc1C(=O)NCc1ccccn1 -13.5%
OCC#Cc1csc(CN2CCCC3(CCNCC3)CC2)c1 10.2%
Cc1ccccc1/C=C1\Oc2cc(OS(C)(=O)=O)ccc2C1=O -4.69%
O=C(Cc1cccc(F)c1)NC1CCC(c2ccccc2)CC1 (stereo not given) -0.961%
CCOc1ccccc1NC(=O)Cc1c(C)[nH]n(-c2nc(-c3ccccc3)cs2)c1=O -0.446%
CNCCCNC(=O)C(=O)Nc1cccc2[nH]ccc12 77.9%
Cc1ccccc1OCc1nnc(SCC(=O)c2ccc(Cl)cc2)n1C -16.4%
Cc1ccc(C)c(N2CCN(C(=O)Cn3nc(C)c4sc5ccccc5c4c3=O)CC2)c1 -5.55%
Cc1nn(CC(=O)O)c(=O)c2nc(C(C)C)sc12 2.56%
COc1ccccc1NC(=O)C1CCN(c2nc3ccccc3nc2OC)CC1 35.1%
Cc1cc(Cl)ccc1-c1ccc(CN)cc1 -4.89% [at 149 µM]
COCCNC(=O)C1CCN(S(=O)(=O)c2ccc3c(ccn3C)c2)CC1 18.1%
N#Cc1ccccc1Sc1ccccc1C(=O)NC1CCCCC1 17.8%
N#Cc1cccnc1-c1cccc(C(=O)O)c1 19.4% [at 149 µM]
Cc1ccc(C(=O)NCc2nc(C)cs2)cn1 9.74%
CC(C)C1=C/C(=C/c2ccccc2)C(C)/C(=C/c2ccccc2)C1=O (stereo not given) -32%
Cc1ccccc1NC(=O)CN1C(=O)C(C)(C)c2ccccc21 -4.69%
CC1CCC2(CC1)NC(=O)N(CC(=O)NCc1ccco1)C2=O (stereo not given) 10.1%
CCn1c(=O)c2ccccc2n(CC(=O)Nc2ccccc2C(F)(F)F)c1=O 2.98%
CCNC(=O)NC(=O)C(C)Sc1nc(-c2ccccc2)c(-c2ccccc2)o1 (stereo not given) -0.479%
Cc1nc2cc(NC(=O)c3ccc(C(=O)c4ccccc4)cc3)ccc2o1 3.23%
Cc1ccccc1N(C)C1CN(Cc2cccc3ccccc23)C1 8.42% [at 149 µM]
CN(Cc1cccc2ccccc12)C1CCc2ccccc21 (stereo not given) -26.7% [at 86.2 µM]
Cc1oc(-c2cccs2)nc1CC(=O)N1CCC2(CC1)NC(=O)NC2=O -260%
COc1ccc(NC(=O)O[C@@H]2CO[C@H]3[C@@H]2OC[C@@H]3NC(=O)C2CCCCC2)cc1 0.55% [at 86.2 µM]
CC(C)(C)c1ccnc(N[C@H]2CO[C@H]3[C@@H]2OC[C@H]3OC(=O)Nc2cccc(C(F)(F)F)c2)n1 -8.49%
COCC(=O)N[C@H]1CO[C@H]2[C@@H]1OC[C@@H]2Nc1nccc(C(C)(C)C)n1 2.28% [at 86.2 µM]
CC(C)(C)c1ccnc(N[C@H]2CO[C@H]3[C@@H]2OC[C@@H]3NC(=O)CC2(CC(=O)O)CCCC2)n1 -9.63%
COc1ccc(NC(=O)O[C@@H]2CO[C@H]3[C@@H]2OC[C@@H]3NC(=O)NC2CCCCC2)cc1 -26.3% [at 86.2 µM]
O=C(Nc1ccccc1)O[C@@H]1CO[C@H]2[C@@H]1OC[C@@H]2NS(=O)(=O)c1cccc2cccnc12 -31.2%
CN(C(=O)Cn1nc(Cc2cccnc2)c2ccccc2c1=O)c1ccccc1Cl 4.77%
COc1ccc(NC(=O)Cc2c(C)c3ccc(OC)c(C)c3oc2=O)cc1OC -16.7%
CSCC[C@H](NC(=O)CSc1cc(Cl)ccc1Cl)c1nc2ccccc2[nH]1 4.03%
CC(C)CCN(CC(=O)NC(N)=O)C1CC1 0.707%

Potency, active:
C=CCN(C)C(=O)[C@@H](C)C1CC[C@@]2(C)Cc3sc(NS(=O)(=O)c4ccc(Cl)cc4)nc3[C@@H](C)[C@@H]2[C@H]1O (stereo not given in full) 28.2 µM
c1ccc2c(c1)CCN2C1CN(Cc2cccc3ccccc23)C1 100 µM
CCOCC(=O)Nc1nn(-c2cccc(F)c2)c2cccc(N3CCOC3=O)c12 28.2 µM
O=C(c1cc2cccnn2n1)N1CCOCC1 31.6 µM
Cc1ccnc(N2CC[C@@H]3[C@@H](CCC(=O)N3CCc3ccccn3)C2)n1 22.4 µM
COc1nccnc1NC1CCN(C(=O)NCc2ccccc2)CC1 28.2 µM
Cc1ccccc1C(=O)NCc1nnc2ccc(-c3ccccc3)nn12 31.6 µM
O=C(c1ccc(-c2ccc(N3CCCCC3)nc2)cc1)N1CCOCC1 28.2 µM
Cc1cccc(CN2CCc3nc(C(=O)Nc4ccc(Cl)cc4)oc3CC2)c1 31.6 µM
O=C(NC1CC1)C1CCCN(c2nc3ncccc3o2)C1 (stereo not given) 35.5 µM
CCCOCCCNC(=O)c1c(C)noc1-c1cc(OC)c(OC)c(OC)c1 28.2 µM
COc1ncccc1-c1cnc2[nH]cc(CC(=O)N(C)Cc3ccccc3)c2c1 28.2 µM
